Calls of active or inactive are those of the source. Unless noted, the call rests on the fitted dose curve; in most records, active means well fitted curve in the direction sought with a large enough effect in the repeat runs; inconclusive means weak or mixed curves; inactive means no such curve, though single readings can be large; an effect the other way counts as inactive or inconclusive.
Tests used:
[1] = qHTS assay to identify small molecule antagonists of the thyroid receptor (TR) signaling pathway - cell viability counter screen (AID 743064); further: nearly all actives have a fitted effect of over 50% in size; further: potency means the concentration at half of the fitted maximal effect
In short: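 GH3.TRE-Luc rat pituitary cells dosed after 4 hr plating, co-stimulated with T3 at 1 nM final, incubated 23.5 h at 37 C. Viability measured in the same wells by CellTiter-Fluor fluorescence after 30 min further at 37 C.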

[2] = qHTS assay to identify small molecule antagonists of the thyroid receptor (TR) signaling pathway (AID 743065); further: nearly all actives have a fitted effect of over 55% in size; further: potency means the concentration at half of the fitted maximal effect
In short: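 Antagonism measured as loss of luciferase signal in GH3 cells stably carrying a TRE-luciferase reporter, co-treated with compound and T3 (1 nM final) for 23.5 h at 37 C. Viability was read in the same well by CellTiter-Fluor.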

[3] = tested on: thyroid hormone receptor (rat, GH3 cells); assay: qHTS assay to identify small molecule agonists of the thyroid receptor (TR) signaling pathway (AID 743066; calls by dose curve)
[4] = target: Estrogen receptor (Homo sapiens) (UniProt P03372); assay: qHTS assay to identify small molecule antagonists of the estrogen receptor alpha (ER-alpha) signaling pathway (AID 743069; active means well fitted curve in the direction sought with a large enough effect in the signal ratio in the repeat runs, not every such curve was filed as active; inconclusive means weak or mixed curves, or effect the other way; inactive means no such curve, though single readings can be large or run the other way; the % refers to the signal ratio; further: potency means the concentration at half of the fitted maximal effect)
In short: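 Fluorescence intensity from a beta-lactamase FRET substrate served as the read-out. Cells: HEK293 with stably integrated ER-alpha-UAS-bla reporter. Agonist 17beta-estradiol was co-added with compounds; incubation 18 hr at 37C, substrate 2 hr at room temperature.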

[5] = qHTS assay to identify small molecule antagonists of the estrogen receptor alpha (ER-alpha) signaling pathway - cell viability counter screen (AID 743074; calls by dose curve; further: nearly all actives have a fitted effect of over 45% in size)
[6] = target: Estrogen receptor (Homo sapiens) (UniProt P03372); assay: qHTS assay to identify small molecule agonists of the estrogen receptor alpha (ER-alpha) signaling pathway using the BG1 cell line (AID 743079); conditions: BG1Luc4E2 cells, ERE-luciferase agonist, 22 h; for activation: at 70.3 µM (top of the series); further: potency means the concentration at half of the fitted maximal effect; on all read-outs here: nearly all actives have a fitted effect of over 20% in size
[7] = qHTS assay to identify small molecule antagonists of the estrogen receptor alpha (ER-alpha) signaling pathway using the BG1 cell line (AID 743080; calls by dose curve;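 further: BG1 cells stimulated with 17beta-estradiol alongside compound; nearly all actives have a fitted effect of over 25% in size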)
In short: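 BG1-Luc-4E2 cells (endogenous full-length ER-alpha, 4xERE luciferase) hormone-starved 5 days in charcoal-stripped FBS, plated 4,000/well for 24 h, then compound plus 17beta-estradiol for 21.5 h at 37 C; ONE-Glo luminescence read.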

[8] = qHTS assay to identify small molecule antagonists of the estrogen receptor alpha (ER-alpha) signaling pathway using the BG1 cell line - cell viability counter screen (AID 743081);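 further: compound given together with 17beta-estradiol as the ER stimulus; nearly all actives have a fitted effect of over 45% in size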; further: potency means the concentration at half of the fitted maximal effect
Aromatase (Homo sapiens) = Aromatase (Homo sapiens) (UniProt P11511); assay: qHTS assay to identify aromatase inhibitors (AID 743083); further: nearly all actives have a fitted effect of over 55% in size; further: potency means the concentration at half of the fitted maximal effect
[9] = qHTS assay to identify aromatase inhibitors - cell viability counter screen (AID 743084);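 further: cells stimulated with testosterone during compound exposure; nearly all actives have a fitted effect of over 55% in size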; further: potency means the concentration at half of the fitted maximal effect
[10] = qHTS assay to identify small molecule that activate the aryl hydrocarbon receptor (AhR) signaling pathway - cell viability counter screen (AID 743086);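 further: HepG2 liver cells carrying the AhR DRE luciferase reporter; nearly all actives have a fitted effect of over 45% in size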
In short: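 Cytotoxicity counter screen: CellTiter-Fluor signal (30 min, 37 C) in 4000 HepG2 cells/well carrying the DRE-luciferase reporter, following 24 h compound exposure at 37 C.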

[11] = target: Peroxisome proliferator-activated receptor gamma (Homo sapiens) (UniProt P37231); assay: qHTS assay to identify small molecule agonists of the peroxisome proliferator-activated receptor gamma (PPARg) signaling pathway (AID 743094; active means well fitted activation curve with a large enough effect in the signal ratio in the repeat runs, not every such curve was filed as active; inconclusive means weak or mixed curves, or effect the other way; inactive means no such curve, though single readings can be large or run the other way; the % refers to the signal ratio)
In short: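 Fluorescence-based beta-lactamase readout in HEK293H PPARg UAS-bla cells after 17 h compound exposure (37C) and 1 h B/G FRET substrate incubation at room temperature.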

[12] = qHTS assay to identify small molecule antagonists of the peroxisome proliferator-activated receptor gamma (PPARg) signaling pathway - cell viability counter screen (AID 743194); conditions: Potency: co-treated with 50 nM rosiglitazone; further: nearly all actives have a fitted effect of over 55% in size
In short: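 Viability was measured as CellTiter-Glo luminescence in GeneBLAzer PPARg UAS-bla HEK293H cells. These cells had been exposed 17 h at 37 C to compounds together with rosiglitazone at 50 nM final, with the beta-lactamase readout taken in the same wells.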

[13] = qHTS assay for small molecule agonists of the antioxidant response element (ARE) signaling pathway (AID 743202; active means well fitted activation curve with a large enough effect in the signal ratio in the repeat runs, not every such curve was filed as active; inconclusive means weak or mixed curves, or effect the other way; inactive means no such curve, though single readings can be large or run the other way; the % refers to the signal ratio)
In short: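 Beta-lactamase reporter activity, read as fluorescence intensity, reflects ARE/Nrf2 pathway induction in HepG2 cells after 16 h compound exposure at 37 C; substrate loading was 2 h at room temperature.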

[14] = qHTS assay for small molecule agonists of the antioxidant response element (ARE) signaling pathway - cell viability counter screen (AID 743203; calls by dose curve; further: nearly all actives have a fitted effect of over 55% in size; further: potency means the concentration at half of the fitted maximal effect)
In short: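 Parallel cytotoxicity read-out for the ARE-bla screen: HepG2 reporter cells, 16 hrs with compounds, then CellTiter-Glo luminescence.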

[15] = qHTS assay for small molecule activators of the heat shock response signaling pathway - cell viability counter screen (AID 743209); further: nearly all actives have a fitted effect of over 50% in size
In short: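 To flag cytotoxic compounds, HSE-bla HeLa cells plated at 1500 cells/well were dosed for 5 h at 37 C, followed by the reporter FRET read and then CellTiter-Glo, with luminescence recorded 30 min after reagent addition.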

[16] = qHTS assay for small molecule activators of the heat shock response signaling pathway (AID 743210; active means well fitted activation curve with a large enough effect in the signal ratio in the repeat runs, with a control signal flat, not every such curve was filed as active; inconclusive means weak or mixed curves; the % refers to the signal ratio;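 further: HeLa cells with beta-lactamase reporter driven by heat shock elements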)
In short: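 Fluorescence from a cleaved B/G FRET substrate (2.5 h, room temp) reports HSE-driven beta-lactamase in HeLa cells treated 5 h at 37 C with DMSO-dissolved compounds.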

[17] = target: Estrogen receptor (Homo sapiens) (UniProt P03372); assay: qHTS assay to identify small molecule agonists of the estrogen receptor alpha (ER-alpha) signaling pathway (AID 743075; calls by dose curve; further: potency means the concentration at half of the fitted maximal effect)
[18] = target: Aryl hydrocarbon receptor (Homo sapiens) (UniProt P35869); assay: qHTS assay to identify small molecule that activate the aryl hydrocarbon receptor (AhR) signaling pathway (AID 743085); further: nearly all actives have a fitted effect of over 15% in size; further: potency means the concentration at half of the fitted maximal effect;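 on activation: HG2L7.5c1 human HepG2 liver cells with stably integrated DRE-driven firefly reporter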
In short: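 HepG2 cells stably carrying a 20-DRE firefly luciferase reporter (HG2L7.5c1) treated with compound for 24 hr at 37C. Luciferase read by ONE-Glo luminescence, with CellTiter-Fluor viability read first.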

[19] = target: Peroxisome proliferator-activated receptor gamma (Homo sapiens) (UniProt P37231); assay: qHTS assay to identify small molecule antagonists of the peroxisome proliferator-activated receptor gamma (PPARg) signaling pathway (AID 743191; calls by dose curve; further: nearly all actives have a fitted effect of over 30% in size)
In short: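 Beta-lactamase reporter under UAS control in HEK293H PPARg-bla cells; compound treatment 17 h at 37C. Read-out: fluorescence intensity after 1 h room-temperature incubation with LiveBLAzer B/G FRET substrate.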
On the % scale 0 is the no-effect control and ±100 the full control effect.

Sequence of Estrogen receptor (Homo sapiens) (P03372 whole entry, looked up): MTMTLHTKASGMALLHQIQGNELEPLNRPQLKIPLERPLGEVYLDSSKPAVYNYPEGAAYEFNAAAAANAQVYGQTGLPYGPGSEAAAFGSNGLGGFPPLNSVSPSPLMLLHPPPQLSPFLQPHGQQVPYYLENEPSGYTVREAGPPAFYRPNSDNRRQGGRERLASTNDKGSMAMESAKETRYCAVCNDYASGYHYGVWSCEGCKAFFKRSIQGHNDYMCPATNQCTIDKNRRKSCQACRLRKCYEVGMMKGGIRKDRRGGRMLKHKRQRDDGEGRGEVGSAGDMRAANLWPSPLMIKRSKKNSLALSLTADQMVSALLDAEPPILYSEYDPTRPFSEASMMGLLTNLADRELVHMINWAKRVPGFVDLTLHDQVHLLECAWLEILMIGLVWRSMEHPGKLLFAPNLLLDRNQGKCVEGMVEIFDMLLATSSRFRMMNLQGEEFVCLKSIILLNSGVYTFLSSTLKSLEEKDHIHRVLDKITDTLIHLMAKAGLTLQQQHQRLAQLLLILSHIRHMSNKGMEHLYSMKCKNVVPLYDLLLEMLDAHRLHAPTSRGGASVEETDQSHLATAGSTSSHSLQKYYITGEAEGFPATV
Sequence of Aryl hydrocarbon receptor (Homo sapiens) (P35869 whole entry, looked up): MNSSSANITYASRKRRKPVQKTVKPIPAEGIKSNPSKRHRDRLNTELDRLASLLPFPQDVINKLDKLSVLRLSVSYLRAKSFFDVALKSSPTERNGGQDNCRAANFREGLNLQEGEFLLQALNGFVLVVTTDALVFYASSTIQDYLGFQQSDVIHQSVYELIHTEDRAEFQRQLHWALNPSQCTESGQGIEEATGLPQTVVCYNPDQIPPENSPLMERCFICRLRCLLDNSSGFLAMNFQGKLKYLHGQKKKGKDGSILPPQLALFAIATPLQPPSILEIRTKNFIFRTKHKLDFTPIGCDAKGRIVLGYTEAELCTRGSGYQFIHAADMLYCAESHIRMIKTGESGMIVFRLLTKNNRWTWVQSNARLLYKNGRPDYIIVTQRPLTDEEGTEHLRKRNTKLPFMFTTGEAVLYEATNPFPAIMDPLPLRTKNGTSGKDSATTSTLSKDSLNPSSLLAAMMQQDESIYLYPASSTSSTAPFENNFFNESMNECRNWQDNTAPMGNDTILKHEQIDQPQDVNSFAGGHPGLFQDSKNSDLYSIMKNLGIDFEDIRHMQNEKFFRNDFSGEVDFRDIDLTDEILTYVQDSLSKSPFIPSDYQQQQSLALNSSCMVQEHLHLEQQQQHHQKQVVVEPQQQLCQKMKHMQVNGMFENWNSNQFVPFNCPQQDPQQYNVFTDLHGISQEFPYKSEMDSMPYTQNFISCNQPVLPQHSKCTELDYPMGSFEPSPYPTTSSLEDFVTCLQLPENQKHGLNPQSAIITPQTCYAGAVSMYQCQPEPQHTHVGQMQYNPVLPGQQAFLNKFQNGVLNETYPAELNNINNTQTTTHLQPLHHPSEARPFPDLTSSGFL
Sequence of Peroxisome proliferator-activated receptor gamma (Homo sapiens) (P37231 whole entry, looked up): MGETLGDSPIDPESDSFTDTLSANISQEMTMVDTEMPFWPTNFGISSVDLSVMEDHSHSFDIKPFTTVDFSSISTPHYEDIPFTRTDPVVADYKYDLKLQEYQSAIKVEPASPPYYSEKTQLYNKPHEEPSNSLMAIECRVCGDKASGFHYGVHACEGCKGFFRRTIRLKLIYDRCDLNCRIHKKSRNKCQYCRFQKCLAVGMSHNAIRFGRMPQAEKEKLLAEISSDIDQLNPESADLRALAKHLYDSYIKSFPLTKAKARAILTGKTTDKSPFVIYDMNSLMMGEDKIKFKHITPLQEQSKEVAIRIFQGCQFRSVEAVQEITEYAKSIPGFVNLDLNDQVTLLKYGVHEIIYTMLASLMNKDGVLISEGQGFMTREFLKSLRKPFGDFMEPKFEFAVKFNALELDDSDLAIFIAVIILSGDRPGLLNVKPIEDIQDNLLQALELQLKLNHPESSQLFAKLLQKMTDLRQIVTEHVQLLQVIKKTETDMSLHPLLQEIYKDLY
Sequence of Aromatase (Homo sapiens) (P11511 whole entry, looked up): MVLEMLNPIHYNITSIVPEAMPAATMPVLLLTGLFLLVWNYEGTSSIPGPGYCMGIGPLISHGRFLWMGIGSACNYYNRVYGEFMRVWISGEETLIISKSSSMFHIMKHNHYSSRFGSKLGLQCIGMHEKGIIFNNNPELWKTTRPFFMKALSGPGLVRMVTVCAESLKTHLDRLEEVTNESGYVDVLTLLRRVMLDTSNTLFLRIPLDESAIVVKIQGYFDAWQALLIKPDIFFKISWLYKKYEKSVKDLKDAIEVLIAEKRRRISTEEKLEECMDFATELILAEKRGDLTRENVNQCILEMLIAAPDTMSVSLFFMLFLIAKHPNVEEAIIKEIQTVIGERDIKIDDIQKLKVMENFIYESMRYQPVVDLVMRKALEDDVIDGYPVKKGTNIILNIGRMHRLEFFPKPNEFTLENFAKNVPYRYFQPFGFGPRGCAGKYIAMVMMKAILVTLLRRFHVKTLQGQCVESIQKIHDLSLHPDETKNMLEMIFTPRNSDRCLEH

CCCCOP(=O)(O)OCCCC
active: Potency [6] 24.3 µM
inactive: Potency [1] | Potency [2] | Potency [3] | Potency [4] | outcome [5] | Potency [7] | Potency [8] | Potency (Aromatase (Homo sapiens)) | Potency [9] | outcome [10] | outcome [11] | Potency [12] | Potency [13] | Potency [14] | Potency [15] | outcome [16]

Nc1c(Br)cc([N+](=O)[O-])cc1[N+](=O)[O-]
inactive: Potency [3] | Potency [4] | outcome [5] | Potency [17] | Potency [7] | Potency (Aromatase (Homo sapiens)) | Potency [12] | Potency [14] | outcome [16]
active: Potency [1] 55.1 µM | Potency [2] 61.8 µM | Potency [8] 31 µM | Potency [18] 13.8 µM

CSc1ccc(C(=O)C(C)(C)N2CCOCC2)cc1
active: Potency [17] 61.6 µM [inconclusive] | Potency [6] 3.44 µM
inactive: Potency [1] | Potency [2] | Potency [3] | Potency [4] | Potency [7] | Potency [8] | Potency (Aromatase (Homo sapiens)) | Potency [9] | Potency [18] | outcome [10] | outcome [11] | Potency [19] | Potency [12] | Potency [14] | Potency [15]

COc1ncc(F)c2nc(S(=O)(=O)Nc3c(F)cccc3F)nn12
inactive: Potency [1] | Potency [2] | Potency [3] | Potency [4] | outcome [5] | Potency [17] | activation [6] -3.47% | Potency [7] | Potency [8] | Potency (Aromatase (Homo sapiens)) | Potency [9] | Potency [18] | outcome [10] | Potency [12] | Potency [13] | Potency [14] | Potency [15] | outcome [16]

CCSC(=O)N(CC)C1CCCCC1
inactive: Potency [1] | Potency [2] | Potency [3] | Potency [4] | outcome [5] | Potency [17] | Potency [7] | Potency [8] | Potency (Aromatase (Homo sapiens)) | Potency [9] | Potency [18] | outcome [10] | outcome [11] | Potency [12] | Potency [13] | Potency [14] | Potency [15] | outcome [16]

CC(CC(C#N)(c1ccccc1)c1ccccc1)N(C)C (configuration not stated)
active: Potency [1] 24.2 µM | Potency [2] 30.5 µM
inactive: Potency [3] | Potency [4] | outcome [5] | Potency [17] | activation [6] -6.75% | Potency [7] | Potency [8] | Potency (Aromatase (Homo sapiens)) | Potency [9] | Potency [18] | Potency [12] | Potency [14] | outcome [16]

CC1(C)CON(Cc2ccccc2Cl)C1=O
inactive: Potency [1] | Potency [2] | Potency [3] | Potency [4] | outcome [5] | Potency [17] | Potency [7] | Potency [8] | Potency (Aromatase (Homo sapiens)) | Potency [9] | Potency [18] | outcome [10] | outcome [11] | Potency [19] | Potency [14] | Potency [15] | outcome [16]

Nc1cnn(-c2ccccc2)c(=O)c1Cl
inactive: Potency [1] | Potency [2] | Potency [3] | Potency [4] | outcome [5] | Potency [17] | activation [6] 6.72% | Potency [7] | Potency [8] | Potency (Aromatase (Homo sapiens)) | Potency [9] | outcome [10] | outcome [11] | Potency [13] | Potency [14] | Potency [15] | outcome [16]

COc1cccc2c1cc([N+](=O)[O-])c1c(C(=O)O)cc3c(c12)OCO3
active: Potency [1] 3.06 µM | Potency [2] 2.73 µM | Potency [4] 21.9 µM [inconclusive] | Potency [8] 61.1 µM | Potency (Aromatase (Homo sapiens)) 10.9 µM | Potency [9] 24.3 µM | Potency [14] 17.2 µM
inactive: Potency [3] | Potency [17]

CNC(=O)Oc1ccccc1C1OCCO1
inactive: Potency [1] | Potency [2] | Potency [3] | Potency [4] | Potency [17] | activation [6] -9.73% | Potency [7] | Potency [8] | Potency (Aromatase (Homo sapiens)) | Potency [9] | outcome [10] | outcome [11] | Potency [19] | Potency [12] | Potency [14]

CCOP(=S)(OCC)Oc1ncn(-c2ccccc2)n1
inactive: Potency [1] | Potency [2] | Potency [3] | outcome [5] | Potency [17] | Potency [7] | Potency [8] | Potency (Aromatase (Homo sapiens)) | Potency [9] | outcome [10] | outcome [11] | Potency [19] | Potency [12] | Potency [14] | Potency [15]
active: Potency [6] 54.5 µM | Potency [18] 24.3 µM

CCCCOC(=O)[C@@H](C)Oc1ccc(Oc2ccc(C#N)cc2F)cc1
inactive: Potency [1] | Potency [2] | Potency [3] | outcome [5] | Potency [17] | activation [6] -4.38% | Potency [7] | Potency [8] | Potency (Aromatase (Homo sapiens)) | Potency [9] | Potency [18] | outcome [10] | outcome [11] | Potency [12] | Potency [14] | outcome [16]

CC(Cl)(Cl)[N+](=O)[O-]
inactive: Potency [1] | Potency [2] | Potency [3] | Potency [4] | Potency [17] | activation [6] -5.99% | Potency [7] | Potency [8] | Potency (Aromatase (Homo sapiens)) | Potency [9] | Potency [18] | outcome [10] | outcome [11] | Potency [19] | Potency [12] | Potency [13] | Potency [14] | Potency [15]

Reference: PubChem BioAssay (Tox21)
